Laboratory results as given in PubChem BioAssay AID1159580 (chemical genetic matrix, 2015).
Values joined by “and” are separate entries in the source; they are usually repeats but may differ in a detail not shown here. Identical values can stand only once. Among all 5,500 compounds or so, about 2,000 (36%) were called active. Another 18% or so got no clear call; they are omitted. Cut-off read from the data, not from the text of the source: active = normalized growth mostly below about 0.91 (no sharp cut-off); inconclusive = no clear call, values can overlap the other calls; inactive = mostly above about 0.92. The list shows a part of the results.

Test: chemical genetic growth profiling, strain panel (AID 1159580);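 note: tested at 20 µM; growth read once vehicle control cultures reached saturation at 30 °C; 1 = growth at the plate median or of vehicle wells; lower values mean less growth of the strain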
Conditions: S. cerevisiae deletion strains, growth OD

Measured: normalized growth

COc1cc([C@@H]2c3cc4c(cc3[C@H](OC(C)=O)[C@H]3COC(=O)[C@H]23)OCO4)cc(OC)c1OC
inactive: locus YAL021C, strain ccr4, stronger effect = lower value 0.992 | locus YAL026C, strain drs2, stronger effect = lower value 1.01 | locus YAL030W, strain snc1, stronger effect = lower value 0.999 | locus YBL061C, strain skt5, stronger effect = lower value 1.01 | locus YBR009C, strain hhf1, stronger effect = lower value 1.01 | locus YBR021W, strain FUR4, stronger effect = lower value 0.956 | locus YBR023C, strain chs3, stronger effect = lower value 1 | locus YBR171W, strain sec66, stronger effect = lower value 1.02 | locus YBR229C, strain ROT2, stronger effect = lower value 0.99 | locus YBR231C, strain swc5, stronger effect = lower value 1 | locus YBR279W, strain paf1, stronger effect = lower value 0.976 | locus YCL011C, strain gbp2, stronger effect = lower value 1 | locus YCL016C, strain dcc1, stronger effect = lower value 1.01 | locus YCL029C, strain bik1, stronger effect = lower value 0.986 | locus YCL061C, strain MRC1, stronger effect = lower value 1.01 | locus YCL069W, strain vba3, stronger effect = lower value 0.999 | locus YCR088W, strain abp1, stronger effect = lower value 1.01 | locus YDL005C, strain med2, stronger effect = lower value 1.01 | locus YDL035C, strain GPR1, stronger effect = lower value 1.02 | locus YDL040C, strain nat1, stronger effect = lower value 0.996 | locus YDL074C, strain BRE1, stronger effect = lower value 0.991 | locus YDL101C, strain DUN1, stronger effect = lower value 0.998 | locus YDL134C, strain PPH21, stronger effect = lower value 1.03 | locus YDL185W, strain tfp1, stronger effect = lower value 0.983 | locus YDL192W, strain arf1, stronger effect = lower value 1.01 | locus YDR001C, strain nth1, stronger effect = lower value 0.999 | locus YDR069C, strain doa4, stronger effect = lower value 1.02 | locus YDR101C, strain arx1, stronger effect = lower value 0.996 | locus YDR137W, strain rgp1, stronger effect = lower value 0.884 | locus YDR159W, strain sac3, stronger effect = lower value 1.01 | locus YDR162C, strain NBP2, stronger effect = lower value 1.02 | locus YDR195W, strain ref2 1 | locus YDR297W, strain sur2, stronger effect = lower value 0.998 | locus YDR318W, strain mcm21, stronger effect = lower value 0.987 | locus YDR334W, strain swr1, stronger effect = lower value 1.01 | locus YDR335W, strain msn5, stronger effect = lower value 0.998 | locus YDR388W, stronger effect = lower value 0.98 | locus YDR392W, strain spt3, stronger effect = lower value 1.01 | locus YDR502C, strain sam2, stronger effect = lower value 0.989 | locus YEL003W, strain gim4, stronger effect = lower value 1.01 | locus YEL037C, strain rad23, stronger effect = lower value 1 | locus YEL061C, strain CIN8 (second series), stronger effect = lower value 0.996 | locus YEL061C, strain CIN8, stronger effect = lower value 1 | locus YER015W, strain faa2, stronger effect = lower value 1.02 | locus YER016W, strain bim1, stronger effect = lower value 1 | locus YER110C, stronger effect = lower value 0.96 | locus YER111C, strain swi4, stronger effect = lower value 1.01 | locus YER155C, strain BEM2 (second series), stronger effect = lower value 1.04 | locus YER155C, strain BEM2, stronger effect = lower value 0.983 | locus YER167W, strain BCK2, stronger effect = lower value 0.998 | locus YFR010W, strain ubp6, stronger effect = lower value 1 | locus YGL078C, strain dbp3, stronger effect = lower value 0.971 | locus YGL086W, strain mad1, stronger effect = lower value 0.997 | locus YGL167C, strain pmr1, stronger effect = lower value 1.02 | locus YGL173C, strain kem1, stronger effect = lower value 1.01 | locus YGL227W, strain vid30, stronger effect = lower value 1 | locus YGL240W, strain doc1, stronger effect = lower value 1.01 | locus YGL248W, strain PDE1, stronger effect = lower value 0.996 | locus YGL253W, strain hxk2, stronger effect = lower value 1.01 | locus YGR135W, strain pre9, stronger effect = lower value 0.986 | locus YGR252W, strain gcn5, stronger effect = lower value 0.983 | locus YHR013C, strain ard1, stronger effect = lower value 0.988 | locus YHR027C, strain rpn1, stronger effect = lower value 1 | locus YHR030C, strain SLT2, stronger effect = lower value 0.996 and 0.987 | locus YHR079C, strain IRE1 (second series), stronger effect = lower value 0.988 | locus YHR079C, strain IRE1, stronger effect = lower value 0.98 | locus YHR094C, strain hxt1, stronger effect = lower value 0.973 | locus YHR129C, strain ARP1, stronger effect = lower value 1 | locus YHR142W, strain chs7, stronger effect = lower value 0.996 | locus YHR200W, strain rpn10, stronger effect = lower value 0.988 | locus YIL066C, strain RNR3, stronger effect = lower value 1.01 | locus YIL073C, strain SPO22, stronger effect = lower value 0.98 | locus YIL125W, strain kgd1, stronger effect = lower value 0.987 | locus YIR030C, strain dcg1, stronger effect = lower value 0.974 | locus YJL092W, strain hpr5, stronger effect = lower value 1.01 | locus YJL095W, strain BCK1 (second series), stronger effect = lower value 1 | locus YJL095W, strain BCK1, stronger effect = lower value 1.01 and 1.04 | locus YJL115W, strain asf1, stronger effect = lower value 1.01 | locus YJL129C, strain trk1, stronger effect = lower value 1 | locus YJL134W, strain LCB3, stronger effect = lower value 0.993 | locus YJL154C, strain vps35, stronger effect = lower value 1.01 | locus YJL164C, strain tpk1, stronger effect = lower value 1.01 | locus YJL166W, strain qcr8, stronger effect = lower value 0.995 | locus YJL168C, strain set2, stronger effect = lower value 0.977 | locus YJL187C, strain SWE1 (second series), stronger effect = lower value 1 | locus YJL187C, strain SWE1, stronger effect = lower value 0.99 | locus YJR043C, strain POL32, stronger effect = lower value 1.03
